From PubChem BioAssay (NCI)
This is part of a sample that, as a whole, favours compounds with a hit. Of some 83,000 tested, about 20% had one in any assay.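 A percent growth of 40 corresponds to 60% growth inhibition; 0 means no net growth; -100 means all cells died. Active threshold: below 10.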 The source made the active and inactive calls.

Columns and labels:
Assay in all cases: NCI-60 one-dose screen, 48 h (100 = growth as untreated, 0 = no growth, -100 = all killed)
[1] = system: SR leukemia; conditions: 10 µM unless noted
[2] = system: OVCAR-8 ovarian; conditions: 10 µM unless noted
[3] = system: OVCAR-5 ovarian; conditions: 10 µM unless noted
[4] = system: OVCAR-4 ovarian; conditions: 10 µM unless noted
[5] = system: IGROV1 ovarian; conditions: 10 µM unless noted
[6] = system: OVCAR-3 ovarian; conditions: 10 µM unless noted
[7] = system: NCI/ADR-RES ovarian; conditions: 10 µM unless noted
[8] = system: BT-549 breast; conditions: 10 µM unless noted
[9] = system: MDA-MB-435 melanoma; conditions: 10 µM unless noted
[10] = system: SW-620 colon; conditions: 10 µM unless noted
[11] = system: MCF7 breast; conditions: 10 µM unless noted
[12] = system: HCT-116 colon; conditions: 10 µM unless noted
[13] = system: HCC-2998 colon; conditions: 10 µM unless noted
[14] = system: KM12 colon; conditions: 10 µM unless noted
[15] = system: HS 578T breast; conditions: 10 µM unless noted
[16] = system: SK-OV-3 ovarian; conditions: 10 µM
[17] = system: T-47D breast; conditions: 10 µM

Measured: growth

CC1CCCCN1S(=O)(=O)c1ccc(CN=C=S)cc1 (stereo not given)
active: [1] 5.92% | [6] -55.6% | [10] -15.4% | [12] 9.92%
inactive: [2] 78.7% | [3] 93% | [4] 100% | [5] 60.9% | [7] 102% | [8] 76% | [9] 47.2% | [11] 10.2% | [13] 103% | [14] 22.2%

COc1cc2cc(Oc3ccc(NC(=O)Nc4cccc(C(F)(F)F)c4)cc3)c(C)nc2cc1OCCN1CCCCC1
inactive: [3] 61.6% | [8] 79.5%
active: [1] -19.4% | [2] -38.7% | [4] -12.9% | [5] -31.2% | [6] -92.6% | [15] -53.6% | [9] -92.8% | [10] -82% | [12] -23.1% | [13] -50% | [14] -92.2%

O=c1c2c(=NCCN3CCCC3)cc3c(=O)n(CCCN4CCOCC4)c(=O)c4c(-c5ccc(CN6CCCC6)cc5)cc(c(O)n1CCCN1CCOCC1)c2c4-3
active: [1] 3.49% | [2] -10.7% | [3] -34.6% | [4] -50.7% | [5] -25.4% | [6] -22.5% | [15] -26.3% | [7] -0.981% | [8] -50.9% | [9] -90.1% | [10] -45.2% | [11] -34.8% | [12] -23.8% | [13] -63.7% | [14] -47.7%

c1ccc(-c2n(Cc3ccc4ccccc4n3)c3ccccc3[n+]2Cc2ccc3ccccc3n2)cc1
inactive: [3] 12.8% | [7] 73.4%
active: [1] -19.1% | [2] 7.66% | [4] 7.64% | [5] -34.3% | [6] 0.883% | [8] -0.501% | [9] -12.7% | [10] 2.87% | [11] 1.36% | [12] 5.91% | [13] -3.47% | [14] -61.2%

Fc1c[c-]c(-c2ccccn2)c(F)c1.Fc1c[c-]c(-c2ccccn2)c(F)c1.[Cl][Pt+].[Cl][Pt+].c1ccc([PH+](C[PH+](c2ccccc2)c2ccccc2)c2ccccc2)cc1
active: [4] 6.98% | [6] 7.81% | [9] 5.73% | [11] 8.56% | [12] 8.2%
inactive: [1] 19.7% | [2] 15.1% | [3] 49.2% | [5] 21.2% | [15] 26.1% | [7] 97.9% | [8] 15.8% | [10] 15.5% | [13] 22.4% | [14] 12.3%

N#C/C(=C\c1ccc[nH]1)c1cc2ccccc2[nH]1
active: [11] 9.04%
inactive: [1] 68.3% | [2] 74.9% | [3] 82.4% | [4] 24.1% | [5] 59.2% | [6] 81.1% | [15] 87.5% | [7] 76.9% | [8] 66.9% | [9] 83.2% | [10] 96.3% | [12] 63.4% | [13] 63.8% | [14] 30.7%

N#Cc1c(O)c2c(c(O)c1C#N)C(=O)c1ccccc1C2=O
active: [2] 2.33% | [6] -9.86% | [7] 0.847% | [9] -91.2% | [10] 8.21% | [12] 1.88%
inactive: [1] 15.4% | [3] 108% | [4] 10.9% | [16] 109% | [5] 23.9% | [17] 23.2% | [8] 69.1% | [11] 46.2% | [13] 34.5% | [14] 73.4%

c1ccc2cc(-c3n(Cc4ccc5ccccc5n4)c4ccccc4[n+]3Cc3ccc4ccccc4n3)ccc2c1
inactive: [7] 58.6%
active: [1] -24.5% | [2] -0.932% | [3] 8.83% | [4] 4.26% | [5] -51% | [6] -18.9% | [15] -9.29% | [8] -5.25% | [9] -35.6% | [10] -9.76% | [12] 2.75% | [13] -52.7% | [14] -80.8%

Nc1cccc2c(=S)c3ccccc3[nH]c12
inactive: [1] 111% | [2] 93.7% | [3] 92.9% | [4] 83% | [5] 86.9% | [6] 91% | [15] 94.3% | [7] 101% | [8] 102% | [9] 106% | [10] 92.6% | [11] 85.6% | [12] 93.4% | [13] 106% | [14] 102%

C=CCCCCCCCCC(=O)[O-].C=CCCCCCCCCC(=O)[O-].[Zn+2]
inactive: [1] 91.1% | [17] 112%

COc1cc2cc(Oc3ccc(NC(=O)Nc4ccc(Cl)c(C(F)(F)F)c4)cc3)c(C)nc2cc1OCCN1CCCCC1
inactive: [3] 67.1% | [8] 71.7%
active: [1] -15.9% | [2] -34.4% | [4] -4.36% | [5] -47.2% | [6] -82.8% | [15] -44.5% | [7] 3.87% | [9] -95.9% | [10] -89.4% | [11] -85.9% | [12] -46.3% | [13] -38.6% | [14] -79.6%

O=C1CCC(N2Cc3c(C#CCCCNC(=O)c4cc5c(o4)C(=O)c4ccccc4C5=O)cccc3C2=O)C(=O)N1 (stereo not given)
inactive: [1] 12.1% | [3] 20.2% | [7] 89.6%
active: [2] 4.59% | [4] -98.5% | [5] -5.62% | [6] -37.3% | [15] -32.8% | [17] 7.33% | [8] -94.8% | [10] -34.7% | [11] -68.6% | [12] -25.5% | [13] -64.1% | [14] -1.98%

Cc1c(C(=O)Nc2nc(-c3ccccc3)cs2)nnn1-c1cccc2ccccc12
inactive: [1] 29.2% [50 µM] | [2] 50.9% [50 µM] | [3] 86.8% [50 µM] | [4] 23.7% [50 µM] | [5] 69.9% [50 µM] | [6] 71.8% [50 µM] | [15] 79.5% [50 µM] | [8] 56.7% [50 µM] | [9] 47.2% [50 µM] | [10] 71.6% [50 µM] | [11] 38.7% [50 µM] | [12] 30% [50 µM] | [13] 87.7% [50 µM] | [14] 65% [50 µM]

FCOC(C(F)(F)F)C(F)(F)F
inactive: [1] 86.2% | [2] 107% | [3] 103% | [4] 121% | [16] 98% | [5] 111% | [6] 107% | [7] 106% | [17] 97.9% | [8] 103% | [9] 103% | [10] 101% | [11] 101% | [12] 103% | [13] 104% | [14] 103%

NC(=O)c1cccc(-n2ccc3cc(NC(=O)Nc4ccc(Cl)c(Cl)c4)ccc32)n1
inactive: [1] 45.5% | [2] 80.9% | [3] 106% | [4] 68.2% | [5] 87.9% | [6] 82.9% | [15] 58.5% | [7] 91.8% | [17] 49.3% | [8] 65.8% | [9] 61% | [10] 94.2% | [11] 57.7% | [12] 71.9% | [13] 97.7% | [14] 55.5%

Nc1nc(-c2ccnc(Cl)c2)nn1-c1nc2ccccc2s1
inactive: [1] 120% | [2] 102% | [3] 95.9% | [4] 102% | [5] 99.1% | [6] 114% | [15] 96.8% | [7] 104% | [8] 106% | [9] 107% | [10] 106% | [12] 107% | [13] 104% | [14] 101%

COc1cc(Cn2cc(F)c(=O)[nH]c2=O)cc(OC)c1
inactive: [1] 103% [50 µM] | [2] 101% [50 µM] | [3] 101% [50 µM] | [4] 108% [50 µM] | [5] 106% [50 µM] | [6] 126% [50 µM] | [15] 96.7% [50 µM] | [7] 112% [50 µM] | [8] 95.4% [50 µM] | [9] 109% [50 µM] | [10] 102% [50 µM] | [11] 104% [50 µM] | [12] 111% [50 µM] | [13] 114% [50 µM] | [14] 108% [50 µM]

c1ccc(-c2n(Cc3ccc4ccccc4c3)c3ccccc3[n+]2Cc2ccc3ccccc3c2)cc1
active: [1] -23.6% | [2] -22.9% | [3] 2.69% | [4] -4.85% | [5] -77.5% | [6] -84.2% | [15] -33.8% | [8] -28.2% | [9] -76.4% | [10] -48.5% | [12] -85.4% | [13] -79.3% | [14] -86.8%

CCN1CCN(c2ccc(Nc3ncc4ccc5ncn(C(C)C)c5c4n3)nc2)CC1
inactive: [2] 13.6%
active: [1] 3.9% | [3] 4.92% | [4] 5.12% | [5] -4.82% | [6] -28.2% | [15] -20.8% | [7] 2.06% | [8] -24.7% | [9] 0.992% | [10] -7.47% | [12] 8.77% | [13] -4.57% | [14] -16.9%

Cc1ccccc1-n1nnc(C(=O)Nc2nc(-c3ccccc3)c(-c3ccccc3)s2)c1C
inactive: [1] 69.5% [50 µM] | [2] 67.9% [50 µM] | [3] 96.5% [50 µM] | [4] 58.1% [50 µM] | [5] 89.9% [50 µM] | [6] 79.8% [50 µM] | [15] 46.7% [50 µM] | [7] 84.3% [50 µM] | [8] 89.7% [50 µM] | [9] 82.7% [50 µM] | [10] 87.3% [50 µM] | [11] 72.2% [50 µM] | [12] 62.6% [50 µM] | [13] 99.1% [50 µM] | [14] 81.4% [50 µM]
